Source: PubChem BioAssay (National Center for Advancing Translational Sciences (NCATS))
In the library only some 18% were active in any assay of this set; here they are far more common.
TDP1 inh: inhibitors of human tyrosyl-DNA phosphodiesterase TDP1; Potency, µM (top dose mostly 130 µM), for the others: at the top dose activity change, negative = inhibition, usual class: inhibitors; recombinant TDP1, AlphaScreen DNA substrate cleavage; Q9NUW8; 350,000 compounds, 0.28% hits; also: nearly all actives have a fitted effect of over 40% in size
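Recombinant E. coli-expressed Tdp1 (1 nM) preincubated with compound 15 min at RT, then 5'-biotin/3'-phosphotyrosine-FITC DNA substrate (15 nM) added for 5 min. AlphaScreen beads (10 ug/ml) added, 10 min RT; tyrosine-FITC cleavage read as signal loss.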
TDP1 cell CPT: DT40-hTDP1 cell growth loss with CPT; 420,000 compounds, 12% hits; chicken DT40 Tdp1-/-;hTDP1 cells + 20 nM CPT, ATP luminescence, 48 h; AID 686979; Potency, µM (doses to about 46.2 µM), without a hit: top-dose activity change, negative = growth inhibition, usual class: inhibitors; also: nearly all actives have a fitted effect of over 55% in size
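Chicken DT40 Tdp1-/- cells complemented with human TDP1, 400 cells/well, exposed to compounds plus 20 nM camptothecin for at least 48 h at 37 C; viability read as ATP content by CellTiter-Glo luminescence.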
KAT2A inh: inhibitors of human GCN5L2 histone acetyltransferase; GCN5L2 HAT assay, ThioGlo1 CoA-SH fluorescence; 390,000 compounds, 0.21% hits; Q92830; Potency, µM (titrated, usually from 58.9 µM), for the others: at the highest dose activity change, negative = inhibition, most hits filed as inhibitors; AID 504327
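Titration-based screen in which CoA formation is detected via maleimide probe ThioGlo1 (50uM) turning fluorescent on thiol reaction; substrates H3(1-25) 75uM and acetyl-CoA 70uM, GCN5L2 20nM, 20 min incubation at room temperature.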
VDR inhibitor: vitamin D3 receptor (human) inhibition; P11473; VDR-SRC2-3 peptide fluorescence polarization, 2 h; Potency, µM, inactives show max response, negative = inhibition, actives largely listed as inhibitors; 400,000 compounds, 0.93% hits; AID 504847
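After 23 nl compound addition and a short centrifugation, plates sat for 2 hours at ambient temperature; polarization of fluorescence then indicated loss of VDR binding to peptide SRC2-3.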
TDP1 cell noCPT: qHTS for Inhibitors of human tyrosyl-DNA phosphodiesterase 1 (TDP1): qHTS in cells in absence of CPT; 420,000 compounds, 15% hits; DT40 Tdp1-/- hTDP1 cells, no CPT, ATP luminescence, 48 h; Potency, µM (titrated, usually from 46.2 µM), for inactives: at the highest dose activity change, negative = growth inhibition, usual class: inhibitors; also: nearly all actives have a fitted effect of over 55% in size
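Chicken DT40 Tdp1-/- cells complemented with human TDP1, screened without camptothecin (DMSO vehicle only), 400 cells/well. Compounds pin-transferred, cells incubated at 37 °C for at least 48 hr. Growth read as ATP-dependent luminescence (CellTiter-Glo, 30 min at RT).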
PLK1 PBD inh: PLK1 (human) polo-box domain binding inhibition; P53350; Plk1 PBD binding of FITC phosphopeptide, fluorescence polarization; Potency, µM, without a hit: max response, negative = inhibition, actives largely listed as inhibitors; 360,000 compounds, 2.8% hits; also: series mostly up to about 57 µM; nearly all actives have a fitted effect of over 65% in size
Target sequence (P53350 whole entry, looked up, the tested form may be a part): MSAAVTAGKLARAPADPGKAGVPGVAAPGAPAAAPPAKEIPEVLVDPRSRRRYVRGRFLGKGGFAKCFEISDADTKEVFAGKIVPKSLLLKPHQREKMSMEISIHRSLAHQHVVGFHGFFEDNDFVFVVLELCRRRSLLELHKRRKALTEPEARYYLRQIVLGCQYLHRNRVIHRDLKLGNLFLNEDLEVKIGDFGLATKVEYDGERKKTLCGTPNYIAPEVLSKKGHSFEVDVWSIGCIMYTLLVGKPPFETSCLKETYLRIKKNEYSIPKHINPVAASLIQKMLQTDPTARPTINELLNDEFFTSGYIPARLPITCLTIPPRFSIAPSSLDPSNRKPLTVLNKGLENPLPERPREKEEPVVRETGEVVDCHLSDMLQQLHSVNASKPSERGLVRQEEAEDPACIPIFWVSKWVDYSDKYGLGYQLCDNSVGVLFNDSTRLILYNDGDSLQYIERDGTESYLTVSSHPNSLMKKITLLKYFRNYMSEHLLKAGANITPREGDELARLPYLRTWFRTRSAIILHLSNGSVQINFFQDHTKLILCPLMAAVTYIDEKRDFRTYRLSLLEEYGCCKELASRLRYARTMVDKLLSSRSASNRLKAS
Starred values were filed as active, the others as inactive; ? = inconclusive; nt = no result given; ! = not confirmed by another sample; [ ] = remark or other dose. Calls follow the shape of the dose curve; as a rule, active = well fitted curve in the direction sought with a large enough effect; inconclusive = small, poorly fitted or top-dose-only effect, or another doubt; inactive = no such curve, though single readings can be large; an effect the other way counts as inactive or inconclusive. % is scaled to controls: 0 for no effect and ±100 for the full control effect; potency is read from the fitted curve at half-maximal effect.

SMILES | TDP1 inh | TDP1 cell CPT | KAT2A inh | VDR inhibitor | TDP1 cell noCPT | PLK1 PBD inh
CCc1ccc(NC(=O)C2CCN(c3nnc(-n4c(C)ccc4C)s3)CC2)cc1 | 8% | 16µM* | 0% | 3% | 23µM* | nt
CC(C)CCn1c(CN2CCN(c3cccc(Cl)c3)CC2)nc2c1c(=O)n(C)c(=O)n2C | nt | ? | -27% | -11% | 23µM* | -1%
COc1cccc2cc(C(=O)NCC3CCCO3)c(=O)oc12 (centres undefined) | 0% | -4% | 0% | -4% | -25% | -2%
COc1ccc(Nc2cc(C)c3cc(NC(=O)COc4cccc(C)c4)ccc3n2)cc1 | 9% | 16µM* | -9% | 20% | 15µM* | nt
COc1ccc(-c2nc3ccc(NS(=O)(=O)c4ccc(C)cc4)cc3o2)cc1 | 6% | ? | -14% | -5% | 10µM* | nt
O=C(Nc1nc(-c2ccccn2)cs1)C1CCCC1 | 9% | 2.9µM* | -9% | -14% | 5.2µM* | ?
COC(=O)CNC(c1ccccc1)c1cc(Br)ccc1NC(=O)OCc1ccccc1 (centres undefined) | 0% | -19% | -12% | -6% | ? | 0%
NS(=O)(=O)c1cccc(NC(=O)COC(=O)C2(c3cccc(F)c3)CCCC2)c1 | -1% | ? | -2% | -14% | ? | -11%
COc1ccc(C(C#N)CC(=O)c2ccc(OC)c(OCc3ccccc3)c2)cc1OC (centres undefined) | nt | 15µM* | nt | nt | 21µM* | 4%
CCN(CC)S(=O)(=O)c1ccc(-n2cnc3cc(C)c(C)cc32)nc1 | 3% | ? | -8% | -6% | ? | -10%
C=CCn1c(SCC(=O)c2[nH]c(C)c(C(=O)OCC)c2C)nc2scc(-c3ccc(OC)cc3)c2c1=O | 1% | 9.2µM* | -1% | 9% | 15µM* | -17%
COCC(=O)Nc1cc(C(=O)N2CCCCC2c2nccs2)c2c(c1)nc(-c1ccncc1)n2C (centres undefined) | nt | -5% | nt | nt | -6% | nt
C[C@H](NC(=O)N1CCn2c1nc1ccccc12)C(=O)NCc1ccccc1 | 0% | -6% | -11% | 0% | 18% | 0%
COc1ccc(/C=C2\SC(=S)N(CC(=O)NC3C=CS(=O)(=O)C3)C2=O)cc1 (centres undefined) | 0% | 6.5µM* | -1% | -9% | 3.7µM* | -7%
CCCN1CCC(=NNc2ccc(S(=O)(=O)N(CC)CC)cc2[N+](=O)[O-])CC1 | 3% | 2.1µM* | -15% | -19% | 2.6µM* | -12%
COc1ccc(NC(=O)CN2C(=O)COc3ccc(S(=O)(=O)Nc4ccccc4)cc32)cc1 | 0% | -26% | 1% | 11% | -15% | nt
CCN(Cc1ccncc1)C(=O)c1ccccc1NS(=O)(=O)c1ccc(Br)cc1 | nt | -21% | -3% | -20% | -19% | -7%
Cn1c(SCC(=O)c2ccccc2)ncc(C(=O)Nc2ccccc2)c1=O | -3% | ? | 1% | -13% | 21µM* | -13%
CCn1cc(C(=O)O)c(=O)c2cc(F)c(N3CCN(C(=S)NC(=O)c4c(OC)cccc4OC)CC3)cc21 | -3%[0.0935 µM] | 18µM* | -1% | 2% | 26µM* | -9%
O=C1c2cccc3cccc(c23)C(=O)N1CCN1CCN(C(=S)Nc2ccc(Cl)cc2)CC1 | -1% | ? | 37% | -4% | ? | -8%
CN(C)C(=O)/N=N/C(=O)N(C)C | -12%[56.1 µM] | nt | -9% | 6.3µM* | nt | nt
COc1ccc2cccc(N3CCN(CCNC(=O)c4ccc(F)cc4)CC3)c2c1 | 15%[56.1 µM] | 19µM* | -13% | ? | 21µM* | nt
Cc1ccc(O)c(-c2n[nH]c3c2C(c2ccc(F)cc2)N(Cc2ccco2)C3=O)c1 (centres undefined) | 12% | ? | -18% | -11% | ? | nt
CCOc1ccc(OCC)c(NC(=O)C2CCN(S(=O)(=O)c3c(C)noc3/C=C/c3ccccc3F)CC2)c1 | -3% | -4% | -9% | 7% | -7% | nt
CCCS(=O)(=O)NCc1c(C)ncc2c1CCN(C(=O)c1ccc(Cl)cc1)C2 | nt | -3%[9.04 µM] | nt | nt | -16% | nt
SMILES | TDP1 inh | TDP1 cell CPT | KAT2A inh | VDR inhibitor | TDP1 cell noCPT | PLK1 PBD inh
CCCCN(CC)CCNC(=O)c1cc2c(=O)n(C)c3ccccc3c2s1 | nt | ? | -2% | -6% | 23µM* | -7%
N#CN1CCC(NC(=O)c2ccc(C(F)(F)F)cc2)CC1 | 1% | nt | nt | nt | nt | nt
CCC(C)Nc1cc(C)c(C#N)c2nc3ccccc3n12 (centres undefined) | nt | -21% | -5% | -1% | ? | 5%
COCCN(CCOc1cc(C)cc(C)c1)Cc1ccc(Cl)cc1 | nt | ? | 27% | 6% | -19% | 0%
Cc1ccc2c(c1)c1c(c(=O)n(-c3cccc(Cl)c3)c(=O)n1CC(=O)N1CCCC1)n2C | 3% | ? | -4% | 8% | -20% | nt
CCN(Cc1ccccc1)Cc1c(O)ccc2oc(C)c(C(=O)Nc3ccccc3C)c12 | 7% | 13µM* | -2% | 4% | 13µM* | nt
CCOC(=O)c1c(NC(=O)COC(=O)c2ccccc2NC)sc(C(=O)N(C)C)c1C | -2% | ? | -13% | 17% | ? | -3%
COc1cc2c(cc1OC)C(c1ccccc1)N(C(=O)c1ccccc1)CC2 (centres undefined) | nt | ? | 1% | -8% | ? | -11%
CCOc1ccc(N(CC(=O)NCCSCc2ccco2)S(=O)(=O)c2ccc(F)cc2)cc1 | 6% | ? | -5% | -4% | 21µM* | -4%
Cc1ccccc1CN(C)C(=O)c1ccc2ccccc2n1 | 0% | ? | -1% | 3% | ? | 0%
Cc1ccc(C)c(NC(=O)CN2CCCN(Cc3cccc(Cl)c3)S2(=O)=O)c1 | 6% | ? | -8% | 10% | ? | nt
CCN(CC(=O)Nc1cccc(OC)c1)c1ncnc2sc(C)c(C)c12 | 3% | 21µM* | -12% | -12% | 21µM* | -13%
